Most compounds without a hit are left out; they make up all but 21% or so of the library.
Pf growth 48h: P. falciparum growth inhibition at 48 hours (one generation); P. falciparum luciferase growth in erythrocytes, 48 h; Potency, µM (top dose mostly 28.7 µM), inactives show top-dose activity change, negative = inhibition, usual class: inhibitors; hit rate 5.9% among 310,000; further: potency means the concentration at half of the fitted maximal effect; on the % scale 0 is the no-effect control and ±100 the full control effect
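Firefly luciferase activity from engineered P. falciparum reports growth; inhibitors lower the luminescent signal. Cultures contained 2% hematocrit erythrocytes at 0.1% final parasitemia.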
CHX counter: counter-screen hit for Shiga toxin inhibitors, cycloheximide; hit rate 12% among 300,000; cell reporter, cycloheximide protein synthesis inhibition counterscreen; max response, %; in the data active means max response mostly above about 13%, no sharp cut-off; inactive means mostly below about 14%; further: read at 38.3 µM for the half of the compounds with a filed dose; 0% is about no effect
Pf growth 96h: inhibits malaria parasite growth, 96 h; Potency, µM (doses to about 28.7 µM), inactives show at the highest dose activity change, negative = inhibition, actives largely listed as inhibitors; P. falciparum luciferase reporter growth, 96 h; hit rate 6.9% among 320,000; further: potency means the concentration at half of the fitted maximal effect; on the % scale 0 is the no-effect control and ±100 the full control effect
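Plates of compound plus infected erythrocytes (2% hematocrit, 0.05% parasitemia final) incubate 96 hours, 37 C, 5% CO2. Detection reagent added; reduced luminescence from the parasites' luciferase reporter flags inhibition.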
NS1 function inh: influenza NS1 inhibition | Potency, µM (titrated, usually from 46.1 µM), for the others: top-dose activity, positive = more growth | hit rate 0.4% among 270,000; calls by dose curve; further: potency means the concentration at half of the fitted maximal effect; actives are rising curves; nearly all actives have a fitted effect of over 50% in size
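A cell-based growth assay was used: compounds that relieve NS1-induced slow growth of budding yeast raise OD600. Assay medium was yeast nitrogen base with ammonium sulphate and -URA supplement, pH 6.0, with 2% galactose.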
Sm TGR block: S. mansoni TGR enzyme inhibition; purified TGR, DTNB reduction, TNB absorbance 405 nm; Potency, µM (doses to about 114 µM), for the others: top-dose activity change, negative = inhibition, actives largely listed as inhibitors; hit rate 3% among 360,000; AID 485364; further: potency means the concentration at half of the fitted maximal effect; on the % scale 0 is the no-effect control and ±100 the full control effect; nearly all actives have a fitted effect of over 60% in size
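TGR 20 nM + NADPH 100 uM (dispensed conc.), cpd preinc 15 min RT; start with NADPH (500 uM addition) then DTNB (15 mM addition). Kinetic TNB absorbance, 405 nm filter. Four-parameter Hill fit across titration.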
Shiga inhibitor: blocks Shiga toxin action in Vero cells; Vero cells, Shiga toxin protein synthesis inhibition reporter; inhibition, % at 38.7 µM; hit rate 9.2% among 290,000; AID 2315; in the data active means inhibition mostly above about 28%, no sharp cut-off; inactive means mostly below about 43%; further: 0% is about no effect
* hit, by the source's call; ? = inconclusive; . = no result given; + = active, no number; [ ] = remark or other dose. Unless noted, the call rests on the fitted dose curve; in most records, active means well fitted curve in the direction sought with a large enough effect; inconclusive means small, poorly fitted or top-dose-only effect, or another doubt; inactive means no such curve, though single readings can be large; an effect the other way counts as inactive or inconclusive.

SMILES | Pf growth 48h | CHX counter | Pf growth 96h | NS1 function inh | Sm TGR block | Shiga inhibitor
[O-][n+]1ccc(C(O)c2ccccc2)cc1 (centres undefined) | 19.6% | -0.9 | 2.1% | 3.5% | -17.8% | .
COc1ccccc1Cc1nc(-c2ccncc2)no1 | 27.9% | 20.2* | -5.1% | -7.6% | -5.5% | 20.7
COc1ccc2nccc(SCC(=O)O)c2c1 | . | . | . | 0.0% | . | .
CC1(C)Cc2ccccc2C(NN=C2CCCC2)=N1 | -10.3% | 7.5 | -25.5% | -1.6% | . | -7.6
COc1ccc(CN2CCNCC2)cc1 | 175.3% | -0.6 | 43.4% | -1.6% | 50.1µM* | -6.5
COC(=O)c1cc(C)nc2c1c(=O)nc(SCc1ccccc1F)n2C1CC1 | . | . | . | . | -1.3% | .
CC(C)C(=O)Nc1ccc(NC(=O)c2cccc(F)c2)cn1 | 98.7% | 21.7* | -8.4% | ? | 0.0% | 75.6*
Cn1c(-c2ccccc2)cnc1N | ? | 29.5* | ? | 8.8% | 4.2% | 34.5
C=CCN(CC=C)CC(O)Cn1c2ccccc2c2ccccc21 (centres undefined) | 5.86µM* | -6.2 | ? | -1.7% | 14.3% | 5.0
COc1ccccc1N1C(=O)CC(N2CCc3ccccc32)C1=O (centres undefined) | ? | 10.0 | 2.4% | ? | -27.9% | 26.9
CCc1ccccc1Nc1nn2c(=O)c3ccc(C(=O)NCc4cccs4)cc3nc2s1 | 9.28µM* | . | 8.28µM* | . | -3.1% | .
CCn1c(SC/C=C/c2ccccc2)nnc1-c1cccs1 | ? | -1.8 | 159.4% | -49.4% | ? | -1.5
Cc1ccccc1-n1nnnc1SCC(=O)N(C)C1CCS(=O)(=O)C1 (centres undefined) | 24.8% | -2.3 | -0.4% | . | 0.0% | 2.2
C=Cc1cccc(NC(=O)c2ccc(NC(=O)c3ccco3)cc2)c1 | -5.3% | 19.1* | 1.47µM* | -29.3% | 1.8% | 35.2*
Cc1ccc(NC(=O)C2CCN(C(=O)NC3CCCCC3)CC2)cc1Cl | 4.9% | -2.3 | 150.9% | 0.7% | 1.0% | 13.9
CCCCOc1cccc(OCCCC)c1C(=O)Nc1cc(C)on1 | 2.08µM* | -0.2 | 25.3% | -16.6% | 3.0% | -8.6
O=C(NC(=S)Nc1ncc(Br)cc1Br)c1cncc(Br)c1 | 23.3% | 13.8 | 2.3% | -10.4% | -0.1% | -3.2
Cc1ccc(-c2cc(C(=O)NCc3ccco3)c3ccccc3n2)s1 | 5.8% | 9.3* | -2.8% | 3.5% | 28.2µM* | 29.5
O=C(c1ccc(F)cc1)N1CCN2C(=O)c3ccccc3C12c1ccc(Cl)cc1 (centres undefined) | 13.1µM* | -3.4 | 5.22µM* | 2.9% | 1.8% | -7.3
C/C(=N\NC(=S)NC1CCCCC1)c1ccccc1 | 4.15µM* | 11.8* | ? | 25.7% | 3.0% | 59.2
Cc1ccc(C)c(NC(=O)Cn2c(=O)n(CCC(C)C)c(=O)c3cccnc32)c1 | . | . | . | . | -2.2% | .
Cc1ccc(-c2noc(-c3cccnc3N(C)Cc3ccc(Cl)cc3)n2)cc1 | . | . | . | . | -1.1% | .
CN1CCN(c2nc(-c3ccccn3)nc3ccccc23)CC1 | . | 4.7 | 5.86µM* | 3.9% | -8.8% | 18.2
Cc1c(CCC(=O)O)c(=O)oc2cc3occ(-c4ccc(Br)cc4)c3cc12 | ? | 0.9 | ? | 7.4% | 7.1% | -7.7
Cc1cccc(CCNC(=O)C2CCCN(c3cnccn3)C2)c1 (centres undefined) | 4.2% | 3.1 | 6.3% | 7.2% | 0.8% | 0.9
SMILES | Pf growth 48h | CHX counter | Pf growth 96h | NS1 function inh | Sm TGR block | Shiga inhibitor
COc1cccc(NC(=O)CCc2nc(-c3ccccc3F)no2)c1 | 9.1% | 16.8* | . | -19.3% | -9.1% | 13.1
CCC(C)NC(=O)CSc1ccc(Cl)cc1 (centres undefined) | 53.2% | 18.3* | 3.29µM* | 5.1% | -0.3% | +
Cc1ccccc1NC(=O)c1c(Cl)nc(C)c(Cl)c1C | -17.9% | -3.2 | ? | 24.1% | -7.2% | -5.0
Cc1ccc(OC(C)C(=O)Nc2ccncc2)cc1 (centres undefined) | -10.1% | -4.4 | -22.3% | 0.4% | -4.9% | 8.1
O=C(NCCCNC(=O)c1ccco1)c1cccc(F)c1 | 1.4% | 3.2 | 14.7% | 18.1% | 4.8% | -19.3
CC1=C(C)CC(C(=O)NCc2ccccc2F)C(C(=O)O)C1 (centres undefined) | 1.0% | -1.0 | ? | 27.3% | 1.2% | -2.9
COc1ccc(S(=O)(=O)N2CCOCC2)cc1C(=O)N(C)CCOc1ccc(Cl)cc1 | ? | . | ? | . | 0.6% | .
COc1cccc(C(=O)Nc2ccc(NC(=O)c3ccco3)c(Cl)c2)c1 | 119.2% | 30.3* | ? | . | 4.0% | 63.8*
COc1ccc(OCC#CCN2CCCCCC2)cc1 | -0.8% | 11.7* | 2.8% | . | ? | 29.9
COc1cccc(-c2noc(N)c2C#N)c1 | 7.38µM* | 17.2* | -2.5% | -54.5% | ? | 21.2
CCn1c2ccccc2c2nnc(SCC(=O)Nc3c(C)n(C)n(-c4ccccc4)c3=O)nc21 | ? | -4.2 | 11.7µM* | -5.0% | 12.2% | -25.7
Cc1cc2cc(C)c3nnc(SCC(=O)N4CCCc5ccccc54)n3c2cc1C | -11.4% | -3.0 | 29.8% | 6.0% | -6.5% | 9.8
O=C(O)c1ccc(Nc2cnc3ccccc3n2)cc1 | 171.2% | 38.1* | 240.4% | -2.8% | -7.4% | 63.3
C=CCN(Cc1nc(-c2ccc(OC)c(OC)c2)oc1C)C1CCS(=O)(=O)C1 (centres undefined) | -17.8% | -5.7 | -25.1% | 1.6% | -7.4% | -9.0
CCN(CC)CCNC(=O)/C(=C\c1cccn1C)NC(=O)c1cccs1 | 9.4% | -2.0 | 1.85µM* | 8.4% | 2.0% | -9.8
COCCCNC(=O)c1cccc(S(=O)(=O)N2CC3(C)CC2CC(C)(C)C3)c1 (centres undefined) | ? | . | -5.3% | . | -2.0% | .
CC(Sc1nnc(-c2cccs2)n1-c1ccccc1)C(=O)NCc1ccco1 (centres undefined) | -9.0% | -3.3 | . | 8.6% | 44.7µM* | 2.8
COc1ccc(Cl)cc1NC(=O)Nc1ccccc1SC | 13.7%[5.75 µM] | 8.1 | 37.6%[5.75 µM] | . | 11.2% | 24.3
C=CCN(CC=C)S(=O)(=O)c1ccc(NC(=S)NC(=O)c2ccc(-c3ccccc3)cc2)cc1 | 1.47µM* | 4.5 | . | -0.4% | -5.6% | 20.1
CCOC(=O)c1c(NC(=O)CN2C(=O)NC3(CCC(C)CC3)C2=O)sc(C)c1-c1ccc(C)cc1 (centres undefined) | 7.1% | 1.5 | -2.7% | ? | -6.5% | 4.4
CC(=O)NS(=O)(=O)c1ccc(NC(=O)CC23CC4CC(CC(Br)(C4)C2)C3)cc1 | 25.5% | -4.8 | 39.7% | 2.1% | 6.6% | -6.8
CCN(CC)CCNC(=O)c1ccc(NC(=O)c2ccc(COc3ccccc3)cc2)cc1 | 30.2% | 29.0* | ? | 10.1% | -5.6% | -7.4
CC(O)[C@H]1CN=C(N)N1CCCCC1CCCCC1 (some centres undefined) | 9.28µM* | -6.3 | 3.29µM* | 1.1% | 6.3% | -5.0
COc1cc(C(=O)Nc2nnc(CC(C)C)s2)c([N+](=O)[O-])cc1OC | 16.2% | -2.2 | 21.6% | -2.4% | -3.5% | -22.9
CCCCN(C(=O)C1CCN(C(=O)c2ccccc2C)CC1)c1c(N)n(CCCC)c(=O)[nH]c1=O | -13.8% | -3.5 | 10.2% | 2.2% | -5.8% | 11.2

Assay outcomes from PubChem.
